Reference: PubChem BioAssay (Tox21)
Results filed as inconclusive are left out. Where a call stands in place of a potency, no number is given. Activity calls are given as the source filed them. The call rests on the fitted dose curve; in most records, active means well fitted inhibition curve with a large enough effect in the repeat runs; inconclusive means weak or mixed curves; inactive means flat fitted curve, though single readings scatter.

Biological target: Voltage-gated inwardly rectifying potassium channel KCNH2 (Homo sapiens) (UniProt Q12809)
Sequence (Q12809 whole entry, looked up): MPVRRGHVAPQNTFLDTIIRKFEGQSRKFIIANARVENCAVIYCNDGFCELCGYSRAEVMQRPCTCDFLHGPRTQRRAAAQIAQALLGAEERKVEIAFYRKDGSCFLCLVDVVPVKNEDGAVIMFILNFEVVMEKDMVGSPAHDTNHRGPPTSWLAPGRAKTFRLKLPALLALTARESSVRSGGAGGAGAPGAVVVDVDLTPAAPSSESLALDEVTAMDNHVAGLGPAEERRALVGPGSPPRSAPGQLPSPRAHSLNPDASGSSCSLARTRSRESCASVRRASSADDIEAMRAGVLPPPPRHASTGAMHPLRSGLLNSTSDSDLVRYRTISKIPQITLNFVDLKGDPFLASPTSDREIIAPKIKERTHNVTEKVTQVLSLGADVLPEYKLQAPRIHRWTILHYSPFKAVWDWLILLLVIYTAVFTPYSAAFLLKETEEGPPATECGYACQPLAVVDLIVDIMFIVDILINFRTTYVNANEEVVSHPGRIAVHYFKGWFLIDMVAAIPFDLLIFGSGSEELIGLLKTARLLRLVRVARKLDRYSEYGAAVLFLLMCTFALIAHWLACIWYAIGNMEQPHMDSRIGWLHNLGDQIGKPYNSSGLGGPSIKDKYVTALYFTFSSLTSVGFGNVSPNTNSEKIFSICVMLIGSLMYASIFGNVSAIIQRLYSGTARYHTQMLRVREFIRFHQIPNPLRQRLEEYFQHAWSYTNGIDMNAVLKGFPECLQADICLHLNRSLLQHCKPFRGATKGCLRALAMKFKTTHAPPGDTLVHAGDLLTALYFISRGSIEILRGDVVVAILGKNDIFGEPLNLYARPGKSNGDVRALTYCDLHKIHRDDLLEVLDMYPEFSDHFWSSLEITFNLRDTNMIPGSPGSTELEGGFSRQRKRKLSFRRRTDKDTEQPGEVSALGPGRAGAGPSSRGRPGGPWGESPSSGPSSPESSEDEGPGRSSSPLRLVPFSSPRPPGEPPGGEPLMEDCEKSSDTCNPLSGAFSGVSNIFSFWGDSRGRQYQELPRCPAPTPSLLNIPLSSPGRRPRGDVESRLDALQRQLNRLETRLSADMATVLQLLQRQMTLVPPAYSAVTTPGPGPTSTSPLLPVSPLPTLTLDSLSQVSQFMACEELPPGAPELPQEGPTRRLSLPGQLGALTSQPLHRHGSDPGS
Test: Human Ether-a-go-go-Related Gene (hERG) channel small molecule antagonists: fluorescence cell-based qHTS assay (AID 1671200); further: nearly all actives have a fitted effect of over 50% in size
Conditions: hERG-U2OS cells, FluxOR thallium flux fluorescence; series mostly up to 76.8 µM
Source text: National Center for Advancing Translational Sciences [NCATS]
U.S. Environmental Protection Agency [EPA]
National Institutes of Environmental Health Sciences [NIEHS]
National Toxicology Program [NTP]
U.S. Food and Drug Administration [FDA]
Mutations in the hERG channel cause Long QT (LQT) syndrome. LQT syndrome is a cardiac disorder which can cause ventricle arrhythmia and sudden death. Additionally, compounds which block the hERG channel can cause acquired LQT syndrome. Several FDA approved drugs have been removed from the market due to their hERG blocking activity. A cell-based hERG channel inhibition assay can be used to screen chemical compounds that inhibit hERG channel. This assay measures hERG channel activity using thallium ions as surrogate ions to measure potassium into the cells.
Tox21 Assay Protocol Summary:
hERG-U2OS cells were resuspended in culture medium and dispensed into 1536-well, black wall/clear-bottom plates at 1000cells/well/3uL using a Multidrop Combi dispenser (Thermo Fisher, Waltham, MA). After plates were incubated at 37 C overnight, 3 uL of Loading Buffer provided by FluxOR II Potassium Ion Channel Assay kit (Thermo, Carlsbad, CA) was added to each well. The assay plates were then incubated at room temperature in the dark for 1h. […] After the assay plates were incubated at room temperature for 10 min, 1 uL of Stimulus Buffer provided by FluxOR II Potassium Ion Channel Assay kit was added into each well and fluorescence intensity (480nm excitation/540nm emission) was continuously measured for 2 min at 1 second intervals using a Functional Drug Screening System (FDSS) 7000EX kinetic plate reader (Hamamatsu, Japan).
Potency means the concentration at half of the fitted maximal effect.

| Compound | Potency |
| --- | --- |
| Oc1cc(Cl)ccc1Cl | inactive |
| C=CCc1ccc(OC)cc1 | inactive |
| C=CC(=O)OCCO | inactive |
| CCCCCCCCOC(=O)c1ccccc1C(=O)OCCCCCCCC | inactive |
| CCCCCc1cc(O)cc(O)c1 | inactive |
| Nc1c(Cl)cc([N+](=O)[O-])cc1Cl | inactive |
| CCCCC(CC)COC(=O)Cl (stereo not given) | inactive |
| CCC(=O)O[C@H]1CC[C@H]2[C@@H]3CCC4=CC(=O)CC[C@]4(C)[C@H]3CC[C@]12C | 34.7 µM (active) |
| O=Cc1ccco1 | inactive |
| N#CC(Br)Br | inactive |
| CCC(C)c1cc([N+](=O)[O-])cc([N+](=O)[O-])c1O (stereo not given) | inactive |
| NNC(N)=S | inactive |
| COc1ccc(C=O)cc1 | inactive |
| CCOc1cc(Oc2ccc(C(F)(F)F)cc2Cl)ccc1[N+](=O)[O-] | inactive |
| COP(=S)(OC)Oc1cc(Cl)c(Cl)cc1Cl | inactive |
| NC(=S)Nc1ccccc1 | inactive |
| Oc1cc(Cl)c(Cl)cc1Cl | inactive |
| NCc1cccnc1 | inactive |
| Nc1ccc(-c2ccc(N)c(N)c2)cc1N | inactive |
| O=P(O)(O)CCCl | inactive |

| Compound | Potency |
| --- | --- |
| CCOc1cc(C=O)ccc1O | inactive |
| O=C1C=CC(=O)C=C1 | inactive |
| CCCCNC(=O)n1c(NC(=O)OC)nc2ccccc21 | inactive |
| CCOCN(C(=O)CCl)c1c(C)cccc1CC | inactive |
| C=C(C)C(=O)OCC1CO1 (stereo not given) | inactive |
| CC(O)CCO (stereo not given) | inactive |
| c1ccc(NNc2ccccc2)cc1 | inactive |
| CC(C)N(C(=O)SCC(Cl)=C(Cl)Cl)C(C)C | 27.5 µM (active) |
| CCCCN(CCCC)N=O | inactive |
| CCOC(=S)S | inactive |
| CCC(C)c1ccc(O)cc1 (stereo not given) | inactive |
| Nc1cccnc1 | inactive |
| COP(=O)(OC)OC | inactive |
| CCC(C)(C)c1ccc(O)cc1 | inactive |
| C1=Cc2cccc3cccc1c23 | inactive |
| C[C@]12CCC(=O)C[C@@H]1CC[C@@H]1[C@@H]2CC[C@]2(C)[C@@H](O)CC[C@@H]12 | 21.6 µM (active) |
| O=[N+]([O-])c1cccc2ccccc12 | inactive |
| CC(C)(C)c1ccccc1O | inactive |
| Nc1ccncc1 | inactive |
| CC(C)(OOC(C)(C)c1ccccc1)c1ccccc1 | inactive |
